Data as given in the supplement of paper PMC12494721.
Structures can show the parent of a compound that is named as a salt.

How the values were obtained:
Conditions in all cases: incubation time: 27 h, anaerobic, 37 °C;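 for the amine columns active = adjusted P below 0.05 in both replicates with a change the same way and a mean fold change under 0.8 or over 1.25; inactive = the rest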
[1] = tested on: Clostridium sporogenes DSM 1664; assay: growth (OD595) fold change vs plate DMSO controls (fold change (ratio)); higher = more growth
Procedure, shortened: (§1)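 After 27 h at 37 °C under anaerobic conditions, 96-well cultures in mGAM were shaken and read at 595 nm. The readings were blank-subtracted, corrected for compound background using 20 µM compound solutions in water, and converted to OD with a calibration factor of 5. Growth is defined as the fold change over the median of DMSO controls on each plate. Fold changes above 1.5 were set to NA, and each value is the mean of 2 biological replicates.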

[2] = tested on: Escherichia coli IAI1; assay: as above
Procedure, shortened: as §1

[3] = tested on: Klebsiella aerogenes DSM 30053; assay: as above
Procedure, shortened: as §1

[4] = tested on: Ruminococcus gnavus DSM 108212; assay: as above
Procedure, shortened: as §1

[5] = tested on: Klebsiella aerogenes DSM 30053; assay: fold change of Histamine concentration vs plate DMSO controls (fold change (ratio)); higher = more amine produced, active = hit call of the paper (significant change in both replicates, either direction)
Procedure, shortened: (§2)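 Extracts of whole anaerobic mGAM cultures were analysed for amines by LC–triple-quadrupole MS with dynamic MRM and external calibration curves, with drift corrected within batch. Four gut strains were grown at 37 °C for 27 h in 80 µL wells with compounds at 20 µM final, sweeteners at 50 µM final. Each value expresses fold change over plate DMSO controls. The average of 2 biological replicates is shown.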

[6] = tested on: Clostridium sporogenes DSM 1664; assay: fold change of Tryptamine concentration vs plate DMSO controls (fold change (ratio)); higher = more amine produced, active = hit call of the paper (significant change in both replicates, either direction)
Procedure, shortened: as §2

[7] = tested on: Ruminococcus gnavus DSM 108212; assay: as above
Procedure, shortened: as §2

[8] = tested on: Escherichia coli IAI1; assay: fold change of Putrescine concentration vs plate DMSO controls (fold change (ratio)); higher = more amine produced, active = hit call of the paper (significant change in both replicates, either direction)
Procedure, shortened: as §2

[9] = tested on: Klebsiella aerogenes DSM 30053; assay: as above
Procedure, shortened: as §2

[10] = tested on: Escherichia coli IAI1; assay: fold change of Cadaverine concentration vs plate DMSO controls (fold change (ratio)); higher = more amine produced, active = hit call of the paper (significant change in both replicates, either direction)
Procedure, shortened: as §2

[11] = tested on: Klebsiella aerogenes DSM 30053; assay: as above
Procedure, shortened: as §2

[12] = tested on: Ruminococcus gnavus DSM 108212; assay: fold change of 2-Phenylethylamine concentration vs plate DMSO controls (fold change (ratio)); higher = more amine produced, active = hit call of the paper (significant change in both replicates, either direction)
Procedure, shortened: as §2

Compound	growth [1]	growth [2]	growth [3]	growth [4]	fold change of Histamine concentration [5]	fold change of Tryptamine concentration [6]	fold change of Tryptamine concentration [7]	fold change of Putrescine concentration [8]	fold change of Putrescine concentration [9]	fold change of Cadaverine concentration [10]	fold change of Cadaverine concentration [11]	fold change of 2-Phenylethylamine concentration [12]
CCc1cc(Cl)c(OC)c(C(=O)NC[C@@H]2CCCN2CC)c1O [(S,-) Eticlopride hydrochloride] (20 µM)	0.973	0.985	1.02	0.979	1.04 (inactive)	0.99 (inactive)	0.88 (inactive)	0.975 (inactive)	1.02 (inactive)	1.01 (inactive)	0.985 (inactive)	0.939 (inactive)
O=C1CCc2cc(OCCCCc3nnnn3C3CCCCC3)ccc2N1 [Cilostazol] (20 µM)	1.06	0.963	0.98	0.879	1.04 (inactive)	1.02 (inactive)	0.994 (inactive)	1.01 (inactive)	1.03 (inactive)	1.03 (inactive)	0.995 (inactive)	0.936 (inactive)
COc1ccc(C(=O)CC(=O)c2ccc(C(C)(C)C)cc2)cc1 [Avobenzone] (20 µM)	0.839	0.95	0.975	0.891	1.01 (inactive)	0.932 (inactive)	1.02 (inactive)	0.998 (inactive)	0.993 (inactive)	1.05 (inactive)	0.988 (inactive)	1.08 (inactive)
CN/C(=N\CCSCc1nc[nH]c1C)NC#N [Cimetidine] (20 µM)	1.03	1.02	1.07	1.18	0.893 (inactive)	0.981 (inactive)	0.997 (inactive)	1.02 (inactive)	0.979 (inactive)	1.03 (inactive)	1.01 (inactive)	1.01 (inactive)
COc1cc(N)cn[n+]1-c1ccccc1 [Amezinium metilsulfate] (20 µM)	1.05	1.04	1.08	1.07	0.987 (inactive)	1.05 (inactive)	1.06 (inactive)	0.969 (inactive)	0.98 (inactive)	1.02 (inactive)	0.995 (inactive)	1.11 (inactive)
C[C@@H]1C[C@H]2[C@@H]3C[C@H](F)C4=CC(=O)C=C[C@]4(C)[C@@]3(F)[C@@H](O)C[C@]2(C)[C@@]1(O)C(=O)CO [Flumethasone] (20 µM)	1.02	1	1.01	1.2	0.997 (inactive)	0.979 (inactive)	1.01 (inactive)	0.991 (inactive)	0.989 (inactive)	1.04 (inactive)	0.991 (inactive)	0.972 (inactive)
COc1cc2/c(=N/c3ccc(Br)cc3F)nc[nH]c2cc1OCC1CCN(C)CC1 [Vandetanib] (20 µM)	1.15	1.07	1.06	0.995	1.01 (inactive)	1.04 (inactive)	1.11 (inactive)	0.989 (inactive)	0.907 (inactive)	0.992 (inactive)	1.1 (inactive)	1.14 (inactive)
Nc1nnc(-c2cccc(Cl)c2Cl)c(N)n1 [Lamotrigine] (20 µM)	0.937	0.978	0.986	0.963	0.977 (inactive)	1.03 (inactive)	1.04 (inactive)	0.946 (inactive)	1.02 (inactive)	1.23 (inactive)	0.989 (inactive)	1.06 (inactive)
Cc1c(Nc2ncccc2C(=O)O)cccc1C(F)(F)F [Flunixin meglumine] (20 µM)	0.944	1.04	1.05	1.15	0.909 (inactive)	1.03 (inactive)	0.992 (inactive)	1.07 (inactive)	0.959 (inactive)	1.01 (inactive)	1 (inactive)	1.02 (inactive)
Cc1cccc(C)c1NC(=O)CC12CCCN1CCC2 [Pilsicainide Hydrochloride] (20 µM)	0.937	1.04	1.01	1.04	0.986 (inactive)	0.995 (inactive)	1.05 (inactive)	1.05 (inactive)	0.984 (inactive)	1.03 (inactive)	0.98 (inactive)	1.06 (inactive)
CC(C)NCC(O)COc1ccc(CCOCC2CC2)cc1 (centres undefined) [Betaxolol hydrochloride] (20 µM)	1.11	0.969	1.07	0.967	0.935 (inactive)	0.955 (inactive)	1 (inactive)	1.02 (inactive)	0.994 (inactive)	0.99 (inactive)	1 (inactive)	1.01 (inactive)
CCCCNc1ccc(C(=O)OCCOCCOCCOCCOCCOCCOCCOCCOCCOC)cc1 [Benzonatate] (20 µM)	0.953	1.03	1.04	0.922	0.929 (inactive)	0.96 (inactive)	0.971 (inactive)	1 (inactive)	0.995 (inactive)	1.04 (inactive)	1.01 (inactive)	0.936 (inactive)
